Data on 39 compounds can be found in PubChem BioAssay (NCI).

About 79,000 compounds went through this panel and 15% of them were active in at least one assay; those are over-represented in the sample as a whole. Values without a mark were called inactive. The source made the active and inactive calls. No stated cut-off is given here; in the data, active means growth inhibition above about 70%; inactive means the rest.

The nature of one assay: NCI Yeast Anticancer Drug Screen. Data for the rad52 strain (AID 147).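 Further: 0% = growth of vehicle-treated control cultures.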 The settings on record: S. cerevisiae rad52 mutant growth inhibition; at 33.0 µM; active compounds read high. In short, it runs like this:
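Screen used a yeast mutant impaired in DNA repair. After compound exposure, growth was measured. Values reflect inhibition compared with vehicle-treated cells.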
Turning to `CCS(=O)(=O)c1ccc(/C=C/C=N/NC(=S)NCC(C)C)cc1`, the growth inhibition is 3%.

`N#CC(C(=O)Nc1ccccc1)C1=C(Cl)C(=O)c2ccccc2C1=O` (configuration not stated): the growth inhibition is 98% (active).

In the case of `C[C@H](CCC(=O)NN)[C@H]1CC[C@H]2[C@@H]3CC[C@@H]4C[C@H](O)CC[C@]4(C)[C@H]3CC[C@]12C`, the growth inhibition was 6%.

Take `CC[n+]1ccc2c(C)c3[nH]c4ccc(O)cc4c3c(C)c2c1`: the growth inhibition was 90% (active).

The assay is the same for the next values; noted with them: S. cerevisiae rad52 mutant growth inhibition; at 100.0 µM; active compounds read high.
For the compound `CCCc1cc(C(=O)OCC)cc(CCC)c1O`, the growth inhibition was 97% (active).

On to `CC(C)[N+]([O-])(CCCNc1c2ccccc2nc2cccc([N+](=O)[O-])c12)C(C)C`, for which the growth inhibition is 98% (active).

In the case of `COc1cc2c3c(cccc3c1)C(=O)N(CCN(C)C)C2=O`, the growth inhibition was 87% (active).

On to `NC(=O)NN=C(CS)CS`, for which the growth inhibition is 88% (active).

Consider `Cc1ccc(NC(=O)/C(Cl)=C(\Cl)C(=O)O)cc1C`, for which the growth inhibition is 99% (active).

For `CCN(CC)CC[n+]1ccc2c(C)c3[nH]c4ccc(O)cc4c3c(C)c2c1`, the growth inhibition is 95% (active).

As for `CC(CC(C)(C)[N+](C)(C)C)[N+](C)(C)C` (configuration not stated), the growth inhibition is 14%.

As for `COc1ccc(OC)c2cc3ccccc3cc12`, the growth inhibition is 17%.

`Nc1ncncc1C(C1=C(O)COC1=O)C1=C(O)COC1=O`: the growth inhibition is 0%.

`CSC1=NNC(SC)=NN1`: the growth inhibition was 98% (active).

As to `Cc1c(Cl)ccc2c1S(=O)(=O)c1cccc(Cl)c1-2`, the growth inhibition is -9%.

`[O-][n+]1c2ccc(O)cc2nc2ccc(Cl)cc21`: the growth inhibition was 75% (active).

Consider `COc1ccc2ccc3ccccc3c2c1C=O`, for which the growth inhibition is 63%.

As to `Nc1ccc2c(c1)C(=O)c1cccc(N)c1C2=O`, the growth inhibition was 92% (active).

For the compound `O=C(c1ccc(Cl)cc1Cl)C(Cl)Cl`, the growth inhibition is 98% (active).

Regarding `COc1cc(C(=O)/C=C/c2ccccc2O)ccc1O`, the growth inhibition is 98% (active).

As for `O=Cc1cccc2ccc3ccccc3c12`, the growth inhibition is 98% (active).

Regarding `O=C(Nc1ccc(Cl)cc1)OCC#CCCl`, the growth inhibition is 27%.

As to `Cn1ccnc1Oc1ccc(Cl)cc1`, the growth inhibition was 97% (active).

Consider `c1ccc2c(c1)C(=NCCCN1CCCCCC1)c1cccn1-2`, for which the growth inhibition was 97% (active).

For the compound `C/C(=N\O)C1CC2C=C(C#N)C1N(Cc1ccccc1)C2` (configuration not stated), the growth inhibition is 8%.

Take `O=[N+]([O-])C(=C(Sc1ccccc1)Sc1ccccc1)C(Cl)=C(Cl)Cl`: the growth inhibition was 59%.

For the compound `CCCCCCCCCC/C=C\C(=O)O`, the growth inhibition is 97% (active).

With `COc1ccc(N=C2C(=O)Nc3ccc(Br)cc32)cc1`, the growth inhibition is 17%.

Regarding `COc1ccccc1C(=O)OCC1CCCN2CCCCC12` (configuration not stated), the growth inhibition was 97% (active).

`CC(C)(Br)C(=O)/C=C/c1ccc(Cl)c(Cl)c1`: the growth inhibition was -4%.

On to `Nc1ccccc1CC(O)C(=O)O` (configuration not stated), for which the growth inhibition was 88% (active).

For the compound `CC(=O)N/N=C/C(C)(C)C(C)(C)/C=N/NC(C)=O`, the growth inhibition was 97% (active).

For the compound `CN(C)c1nc2sc3c(c2c(=O)o1)CCCC3`, the growth inhibition is 36%.

On to `CC(C)OC(=O)Oc1ccccc1OC(=O)OC(C)C`, for which the growth inhibition is -3%.

On to `Cc1ccc(N)c(S)c1`, for which the growth inhibition was 97% (active).

For the compound `O=C(O)c1ccccc1NC(=S)c1ccccc1`, the growth inhibition was 67%.

For the compound `COC(=O)c1ccc(NCC2=CC(=O)C=CC2=O)cc1O`, the growth inhibition was 92% (active).

With `NC(N)=N/N=C\c1c2ccccc2cc2ccccc12`, the growth inhibition is 94% (active).

As for `COC(=O)CSSCc1ccc([N+](=O)[O-])cc1`, the growth inhibition is 98% (active).

With `CCS(=O)(=O)c1ccc(/C=C/C=N/NC(=S)NCC(C)C)cc1`, the growth inhibition was 1%.

`N#CC(C(=O)Nc1ccccc1)C1=C(Cl)C(=O)c2ccccc2C1=O` (configuration not stated): the growth inhibition was 97% (active).

`C[C@H](CCC(=O)NN)[C@H]1CC[C@H]2[C@@H]3CC[C@@H]4C[C@H](O)CC[C@]4(C)[C@H]3CC[C@]12C`: the growth inhibition was 10%.

With `CC[n+]1ccc2c(C)c3[nH]c4ccc(O)cc4c3c(C)c2c1`, the growth inhibition is 92% (active).

Another assay can be described thus: NCI Yeast Anticancer Drug Screen. Data for the wt1 strain (AID 149).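 Further: 0% = growth of vehicle-treated wt1 cultures.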 The settings on record: S. cerevisiae wt1 strain (SPY 50644) growth inhibition; at 1.2 µM; active compounds read high. In short, it runs like this: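 Growth inhibition read against vehicle controls after compound exposure of the wt1 yeast strain.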
As for `CCCc1cc(C(=O)OCC)cc(CCC)c1O`, the growth inhibition is -1%.

Regarding `CC(C)[N+]([O-])(CCCNc1c2ccccc2nc2cccc([N+](=O)[O-])c12)C(C)C`, the growth inhibition is 0%.

Regarding `COc1cc2c3c(cccc3c1)C(=O)N(CCN(C)C)C2=O`, the growth inhibition is -6%.

Take `NC(=O)NN=C(CS)CS`: the growth inhibition was -1%.

Regarding `Cc1ccc(NC(=O)/C(Cl)=C(\Cl)C(=O)O)cc1C`, the growth inhibition is -2%.

Turning to `CCN(CC)CC[n+]1ccc2c(C)c3[nH]c4ccc(O)cc4c3c(C)c2c1`, the growth inhibition was 0%.

Consider `CC(CC(C)(C)[N+](C)(C)C)[N+](C)(C)C` (configuration not stated), for which the growth inhibition was 3%.

As for `COc1ccc(OC)c2cc3ccccc3cc12`, the growth inhibition was -19%.

In the case of `Nc1ncncc1C(C1=C(O)COC1=O)C1=C(O)COC1=O`, the growth inhibition was 1%.

In the case of `CSC1=NNC(SC)=NN1`, the growth inhibition is -7%.

Take `Cc1c(Cl)ccc2c1S(=O)(=O)c1cccc(Cl)c1-2`: the growth inhibition was -6%.

Consider `[O-][n+]1c2ccc(O)cc2nc2ccc(Cl)cc21`, for which the growth inhibition is 4%.

Regarding `COc1ccc2ccc3ccccc3c2c1C=O`, the growth inhibition is -3%.

In the case of `Nc1ccc2c(c1)C(=O)c1cccc(N)c1C2=O`, the growth inhibition is -1%.

With `O=C(c1ccc(Cl)cc1Cl)C(Cl)Cl`, the growth inhibition was -1%.

As for `COc1cc(C(=O)/C=C/c2ccccc2O)ccc1O`, the growth inhibition is -11%.

Take `O=Cc1cccc2ccc3ccccc3c12`: the growth inhibition was -6%.

Take `O=C(Nc1ccc(Cl)cc1)OCC#CCCl`: the growth inhibition is -1%.

Take `Cn1ccnc1Oc1ccc(Cl)cc1`: the growth inhibition was 1%.

Regarding `c1ccc2c(c1)C(=NCCCN1CCCCCC1)c1cccn1-2`, the growth inhibition is -2%.

As for `C/C(=N\O)C1CC2C=C(C#N)C1N(Cc1ccccc1)C2` (configuration not stated), the growth inhibition is 0%.

For the compound `O=[N+]([O-])C(=C(Sc1ccccc1)Sc1ccccc1)C(Cl)=C(Cl)Cl`, the growth inhibition is 3%.

As to `CCCCCCCCCC/C=C\C(=O)O`, the growth inhibition is -12%.

With `COc1ccc(N=C2C(=O)Nc3ccc(Br)cc32)cc1`, the growth inhibition is 8%.

With `COc1ccccc1C(=O)OCC1CCCN2CCCCC12` (configuration not stated), the growth inhibition is 0%.

In the case of `CC(C)(Br)C(=O)/C=C/c1ccc(Cl)c(Cl)c1`, the growth inhibition was -2%.

Regarding `Nc1ccccc1CC(O)C(=O)O` (configuration not stated), the growth inhibition was 2%.

Consider `CC(=O)N/N=C/C(C)(C)C(C)(C)/C=N/NC(C)=O`, for which the growth inhibition was -3%.

In the case of `CN(C)c1nc2sc3c(c2c(=O)o1)CCCC3`, the growth inhibition is -5%.

Consider `CC(C)OC(=O)Oc1ccccc1OC(=O)OC(C)C`, for which the growth inhibition was -2%.

As to `Cc1ccc(N)c(S)c1`, the growth inhibition is -23%.

Turning to `O=C(O)c1ccccc1NC(=S)c1ccccc1`, the growth inhibition is 4%.

Regarding `COC(=O)c1ccc(NCC2=CC(=O)C=CC2=O)cc1O`, the growth inhibition is -14%.

As to `NC(N)=N/N=C\c1c2ccccc2cc2ccccc12`, the growth inhibition is -38%.

Take `COC(=O)CSSCc1ccc([N+](=O)[O-])cc1`: the growth inhibition was -1%.

For the compound `CCS(=O)(=O)c1ccc(/C=C/C=N/NC(=S)NCC(C)C)cc1`, the growth inhibition is 0%.

As for `N#CC(C(=O)Nc1ccccc1)C1=C(Cl)C(=O)c2ccccc2C1=O` (configuration not stated), the growth inhibition is -23%.

Take `C[C@H](CCC(=O)NN)[C@H]1CC[C@H]2[C@@H]3CC[C@@H]4C[C@H](O)CC[C@]4(C)[C@H]3CC[C@]12C`: the growth inhibition was 1%.

As for `CC[n+]1ccc2c(C)c3[nH]c4ccc(O)cc4c3c(C)c2c1`, the growth inhibition is -13%.
